High-throughput results as filed in PubChem BioAssay.
SRC1 TRFRET art – counter-screen for PPARgamma SRC-1 recruitment agonists: TR-FRET artefact; TR-FRET ratio at 8 µM; 99,000 compounds, 0.34% hits; AID 1051; TR-FRET detection artefact counter-screen, emission ratio; hits give high values; in the data active = TR-FRET ratio above about 2300
PPARg SRC3 recr – promotes SRC-3 coactivator recruitment by human PPARgamma | P37231 | biochemical PPARgamma/SRC-3 coactivator recruitment assay | AID 731 | 200,000 compounds, 0.26% hits | activation, % at 8 µM; in the data active = activation above about 23%;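 also: 0% = DMSO and 100% = reference agonist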
PPARg SRC2 recr – PPARgamma-driven SRC-2 recruitment agonism; P37231; PPARgamma LBD-SRC-2 recruitment, biochemical; activation, % at 8 µM; 200,000 compounds, 0.34% hits; AID 1032;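 also: 0% = vehicle and 100% = reference agonist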
SRC2 TRFRET art – counter-screen for PPARgamma SRC-2 recruitment agonists: TR-FRET artefact; hits give high values; TR-FRET ratio at 8 µM; 200,000 compounds, 0.4% hits; AID 1049; in the data active = TR-FRET ratio above about 2000
PPARg SRC1 recr – promotes SRC-1 coactivator recruitment by human PPARgamma. P37231. PPARgamma-SRC-1 coactivator recruitment biochemical assay. activation, % at 8 µM. 200,000 compounds, 0.41% hits; in the data active = activation above about 19%;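 also: 0% = DMSO and 100% = reference agonist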
SRC3 TRFRET art – TR-FRET artefact, counter-screen to PPARgamma/SRC-3 agonist assay. PPARgamma/SRC-3 format; hits give high values. TR-FRET ratio at 8 µM. 99,000 compounds, 0.39% hits; in the data active = TR-FRET ratio above about 2000
PPARg SRC2 ag – confirmation of agonists of SRC-2 recruitment by human PPARgamma; shares compounds with PPARg SRC3 recr; biochemical SRC-2 recruitment by PPARgamma; activation, % at 8 µM; 790 compounds, 52% hits; AID 1297;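 also: 0% = vehicle alone and 100% = reference agonist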
PPARg SRC1 conf – human PPARgamma SRC-1 recruitment agonism, confirmation. PPARgamma–SRC-1 coactivator recruitment biochemical assay. activation, % at 8 µM. AID 1300. shares compounds with PPARg SRC3 recr. 790 compounds, 43% hits; in the data active = activation above about 20%;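 also: 0% = vehicle wells and 100% = reference agonist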
PPARg SRC3 ag – confirmation of agonists of SRC-3 recruitment by human PPARgamma | shares compounds with PPARg SRC3 recr | biochemical PPARgamma-SRC-3 coactivator recruitment, agonist mode | activation, % at 8 µM | 790 compounds, 29% hits; in the data active = activation above about 24%;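 also: 0% = vehicle wells and 100% = reference agonist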
Starred values were filed as active, the others as inactive. This is a sample that favours compounds with a hit; in the whole collection about 0.9% have one here. Rule as the data show it, unless noted: active = activation above about 22%; inactive = the rest.

CCC(C)NCCOCCOc1ccc(Cl)cc1Br (configuration not stated) was read as SRC1 TRFRET art 1421, PPARg SRC3 recr -1.9, PPARg SRC2 recr 0.1, SRC2 TRFRET art 1357, PPARg SRC1 recr -4.0 and SRC3 TRFRET art 1408.
CCOC(=O)C1=C(C)OC(N)=C(C#N)C1c1cc2cc(C)ccc2nc1N1CCCCC1 (configuration not stated) was read as PPARg SRC3 recr 61.8*, PPARg SRC2 recr 40.2*, SRC2 TRFRET art 2305*, PPARg SRC1 recr 38.2*, PPARg SRC2 ag 62.3*, PPARg SRC1 conf 44.0* and PPARg SRC3 ag 42.0*.
For CCOC(=O)CCC(NC(=O)c1ccc(NCN2C(=O)c3ccccc3C2=O)cc1)C(=O)OCC (configuration not stated) the results were PPARg SRC3 recr 21.8, PPARg SRC2 recr 10.1, SRC2 TRFRET art 1572, PPARg SRC1 recr 29.1*, PPARg SRC2 ag 13.6, PPARg SRC1 conf 27.8* and PPARg SRC3 ag 21.4.
`O=C(NC1CCCCC1)C(c1ccc(O)c(O)c1)N(C(=O)Cn1nnc2ccccc21)c1cccc(O)c1` (configuration not stated) gave SRC1 TRFRET art 1806, PPARg SRC3 recr 1.6, PPARg SRC2 recr -0.5, SRC2 TRFRET art 1625, PPARg SRC1 recr 0.4 and SRC3 TRFRET art 1641.
Screening Cc1ccc(Sc2ccc(NC(=O)c3ccc(S(C)(=O)=O)cc3Cl)cc2)cc1 returned PPARg SRC3 recr 33.1*, PPARg SRC2 recr -0.6, SRC2 TRFRET art 1563, PPARg SRC1 recr 54.2*, PPARg SRC2 ag 24.2*, PPARg SRC1 conf 21.2* and PPARg SRC3 ag 13.9.
For Cc1ccc(-c2cc(C(=O)N(C)Cc3cnn(C)c3C)c3cc(Br)ccc3n2)cc1 the results were SRC1 TRFRET art 1935, PPARg SRC3 recr 10.2, PPARg SRC2 recr 6.3, SRC2 TRFRET art 1910, PPARg SRC1 recr 6.7 and SRC3 TRFRET art 2046.
For Cc1cc(C(=O)OCC(=O)c2ccc(Br)s2)c(C)o1 the results were PPARg SRC3 recr 31.3*, PPARg SRC2 recr 7.8, SRC2 TRFRET art 1872, PPARg SRC1 recr 19.7*, PPARg SRC2 ag 41.1*, PPARg SRC1 conf 30.2* and PPARg SRC3 ag 29.7*.
Screening O=C(Cc1sc(-c2ccccc2Cl)nc1-c1ccccc1)Nc1ccc(F)cc1 returned PPARg SRC3 recr 12.8, PPARg SRC2 recr 15.0, SRC2 TRFRET art 2292*, PPARg SRC1 recr 29.4*, PPARg SRC2 ag 17.6, PPARg SRC1 conf 7.5 and PPARg SRC3 ag 6.6.
`COc1ccc2c(=O)c(Oc3ccc(C(=O)O)cc3)c(C(F)(F)F)oc2c1` gave SRC1 TRFRET art 1910, PPARg SRC3 recr 3.9, PPARg SRC2 recr 9.6, SRC2 TRFRET art 1597, PPARg SRC1 recr 3.0 and SRC3 TRFRET art 1606.
`COCCCn1c(=S)[nH]c2sc3c(c2c1=O)CCCS3` gave SRC1 TRFRET art 3194*, PPARg SRC3 recr 35.7*, PPARg SRC2 recr 44.3*, SRC2 TRFRET art 2732*, PPARg SRC1 recr 43.1*, SRC3 TRFRET art 2497*, PPARg SRC2 ag 56.7*, PPARg SRC1 conf 39.9* and PPARg SRC3 ag 38.4*.
CN(C)c1ccc(C=Nc2ccc(N(C)C)cc2)cc1 was read as PPARg SRC3 recr 103.7*, PPARg SRC2 recr 95.2*, SRC2 TRFRET art 2825*, PPARg SRC1 recr 68.8*, PPARg SRC2 ag 5.1, PPARg SRC1 conf 3.5 and PPARg SRC3 ag 5.1.
C=CCc1cccc(CNc2c(C)cc(C)cc2C)c1O was read as SRC1 TRFRET art 1514, PPARg SRC3 recr 4.4, PPARg SRC2 recr -3.9, SRC2 TRFRET art 1486, PPARg SRC1 recr -0.1 and SRC3 TRFRET art 1401.
`COc1ccc(NC(=O)c2cc3c(s2)CCC(C)C3)cc1S(=O)(=O)N1CCOCC1` (configuration not stated) gave SRC1 TRFRET art 1722, PPARg SRC3 recr 4.6, PPARg SRC2 recr 8.7, SRC2 TRFRET art 1706, PPARg SRC1 recr 5.8 and SRC3 TRFRET art 1635.
`Cc1onc(-c2c(Cl)cccc2Cl)c1C(=O)N1C=CC(C(F)(F)F)=NCC1` gave PPARg SRC3 recr 10.2, PPARg SRC2 recr 10.0, SRC2 TRFRET art 1675 and PPARg SRC1 recr 3.7.
Screening CSc1nc2sc3c(c2c(=O)[nH]1)CCCC3 returned PPARg SRC3 recr 2.8, PPARg SRC2 recr 2.8, SRC2 TRFRET art 1485 and PPARg SRC1 recr 0.5.
O=C(O)C1=C[C@H](c2csc3ccccc23)C[C@H](OCc2ccc(CO)cc2)O1 was read as SRC1 TRFRET art 1867, PPARg SRC3 recr 8.7, PPARg SRC2 recr 14.5, SRC2 TRFRET art 1599, PPARg SRC1 recr 23.8*, SRC3 TRFRET art 1734, PPARg SRC2 ag 2.7, PPARg SRC1 conf -2.5 and PPARg SRC3 ag 0.5.
COc1cccc(C2C(C(=O)c3cc4cccc(OC)c4o3)=C(O)C(=O)N2c2cc(C)on2)c1OC (configuration not stated) was read as PPARg SRC3 recr 45.4*, PPARg SRC2 recr 34.8*, SRC2 TRFRET art 2236*, PPARg SRC1 recr 33.3*, PPARg SRC2 ag 41.1*, PPARg SRC1 conf 28.4* and PPARg SRC3 ag 25.7*.
Cc1ccc(S(=O)(=O)c2nc(Nc3ccccc3)sc2Cl)cc1 was read as SRC1 TRFRET art 1923, PPARg SRC3 recr 6.2, PPARg SRC2 recr 8.0, SRC2 TRFRET art 1595, PPARg SRC1 recr 13.0 and SRC3 TRFRET art 1658.
O=C(Nc1cccnc1)c1sc(Nc2ccccc2)nc1-c1ccccc1 was read as SRC1 TRFRET art 3708*, PPARg SRC3 recr 42.0*, PPARg SRC2 recr 55.5*, SRC2 TRFRET art 2618*, PPARg SRC1 recr 48.3*, SRC3 TRFRET art 3330*, PPARg SRC2 ag 78.8*, PPARg SRC1 conf 59.4* and PPARg SRC3 ag 53.6*.
C=CCn1c(NC(=O)c2ccc(Br)o2)c(S(=O)(=O)c2ccccc2)c2nc3ccccc3nc21 was read as PPARg SRC3 recr 26.9*, PPARg SRC2 recr 6.3, SRC2 TRFRET art 1627, PPARg SRC1 recr 34.1*, PPARg SRC2 ag 8.0, PPARg SRC1 conf 5.8 and PPARg SRC3 ag 4.5.
`Cc1cc(-c2ccc(Br)s2)nc(-n2cccc2)n1` gave SRC1 TRFRET art 2540*, PPARg SRC3 recr 23.7*, PPARg SRC2 recr 24.8*, SRC2 TRFRET art 2162*, PPARg SRC1 recr 25.8*, SRC3 TRFRET art 2617*, PPARg SRC2 ag 42.1*, PPARg SRC1 conf 28.5* and PPARg SRC3 ag 25.7*.
Cc1cccc2cc(CN(Cc3ccc(F)cc3)Cc3nnnn3C3CCCC3)c(=O)[nH]c12 was read as PPARg SRC3 recr 61.6*, PPARg SRC2 recr 111.9*, SRC2 TRFRET art 4917*, PPARg SRC1 recr 9.8, PPARg SRC2 ag 1.4, PPARg SRC1 conf 0.6 and PPARg SRC3 ag 1.4.
For Cc1nc(C(F)(F)F)nc(Nc2ccc(N=Nc3ccccc3)cc2)c1C#N the results were SRC1 TRFRET art 1628, PPARg SRC3 recr -4.7, PPARg SRC2 recr 7.3, SRC2 TRFRET art 1491, PPARg SRC1 recr 3.5 and SRC3 TRFRET art 1435.
